According to PubChem BioAssay (NCATS):
Inconclusive results are not listed. Unmarked numbers belong to inactive results. The source made the active and inactive calls. Calls follow the shape of the dose curve; as a rule, active = well fitted inhibition curve with a large enough effect; inconclusive = small, poorly fitted or top-dose-only effect; inactive = flat fitted curve, though single readings scatter.

Experiment: qHTS to identify inhibitors of the type 1 interferon - major histocompatibility complex class I in skeletal muscle: primary screen against the NCATS LOPAC collection (AID 1347405);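 also: human myoblasts with HiBiT tag on endogenous HLA-B stimulated by IFN-beta; lytic HiBiT luminescence reporting HLA-B protein level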
Settings: iHSKM muscle cells, IFN-b-induced MHC-I HiBiT luminescence, 24 h; series mostly up to 45.9 µM; activity change, negative = inhibition: at the top concentration
In short: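 HLA-B HiBiT myoblasts, IFN-b 4 ng/ml, dexamethasone-free medium; compounds 7-pt 1:4.3 titration, top 46 uM final; 24 h at 37 C; Nano-Glo HiBiT lytic reagent, 10 min RT, luminescence.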
% is scaled to controls: 0 for no effect and ±100 for the full control effect; potency is read from the fitted curve at half-maximal effect.

| Structure (SMILES) | activity change, negative = inhibition [%] | Potency |
| --- | --- | --- |
| O=C(Nc1cccc(C(=O)Nc2ccc(S(=O)(=O)O)c3cc(S(=O)(=O)O)cc(S(=O)(=O)O)c23)c1)Nc1cccc(C(=O)Nc2ccc(S(=O)(=O)O)c3cc(S(=O)(=O)O)cc(S(=O)(=O)O)c23)c1 | -20.6 |  |
| CN(C)CCC(c1ccc(Cl)cc1)c1ccccn1 (configuration not stated) | 5.41 |  |
| CSc1ccccc1N1CCN(CCCCCC(=O)NC2CCCc3ccccc32)CC1 (configuration not stated) | 12.7 |  |
| CC(C)(C=O)Cc1cc(C(C)(C)C)c(O)c(C(C)(C)C)c1 | -26.5 |  |
| C[N+](C)(C)CCOP(=O)(O)OP(=O)([O-])OC[C@H]1O[C@@H](n2ccc(N)nc2=O)[C@H](O)[C@@H]1O | 1.17 |  |
| COc1cccc(C(=O)NCCN2CCN(c3ccc(Cl)cc3)CC2)c1 | -12.8 |  |
| Cn1ncc(S(=O)(=O)Cc2ccccc2)c(Br)c1=O | -12.2 |  |
| COc1ccccc1CNCCCCCCNCCCCCCCCNCCCCCCNCc1ccccc1OC | -2.11 |  |
| O=[N+]([O-])c1ccc(CNc2nc(NCc3cccc(C(F)(F)F)c3)nc3nc[nH]c23)cc1 | -22.2 |  |
| CC(C)NC[C@H](O)COc1cccc2[nH]ccc12 | -1.52 |  |
| CCC(CO)Nc1nc(NCc2ccccc2)c2ncn(C(C)C)c2n1 (configuration not stated) |  | 15.8 µM (active) |
| NC(=O)C(=O)O | 5.78 |  |
| O=P(O)(O)C(Cl)(Cl)P(=O)(O)O | 3.56 |  |
| COc1cc2c(CCNC(C)=O)c[nH]c2cc1Cl | -3.06 |  |
| NC(N)=NC(=O)c1nc(Cl)c(N2CCCCCC2)nc1N | -18 |  |
| COc1ccc(NC(=O)/C=C/c2ccc(Cl)cc2)cc1 | -10.5 |  |
| CC(=O)/C=C1\C(=O)N(C)c2ccccc21 |  | 22.4 µM (active) |
| CC1CN(S(=O)(=O)c2cccc3cnccc23)CCN1 (configuration not stated) | -23.1 |  |
| CCOC(=O)C1=C(C)NC(C)=C(C(=O)OCC)C1c1c(F)c(F)c(F)c(F)c1F |  | 20 µM (active) |

| Structure (SMILES) | activity change, negative = inhibition [%] | Potency |
| --- | --- | --- |
| Clc1ccc(N2CCN(Cc3cc4ccccn4n3)CC2)cc1 | 0.583 |  |
| CO/N=C(\C(=O)N[C@@H]1C(=O)N2C(C(=O)O)=C(COC(C)=O)CS[C@H]12)c1csc(N)n1 | -2.46 |  |
| COc1ccc(C(=O)/C(Cc2cc(OC)c(OC)c(OC)c2)=C(\C(=O)O)c2ccc3c(c2)OCO3)cc1 |  | 14.1 µM (active) |
| O=C(c1ccc(Cl)cc1)N1CCN(c2ccc([N+](=O)[O-])c3ncccc23)CC1 | -17.3 |  |
| O=C1NCc2c1c1c3ccccc3[nH]c1c1[nH]c3ccccc3c21 |  | 7.94 µM (active) |
| Fc1ccc(C(OCCCc2cnc[nH]2)c2ccc(F)cc2)cc1 | -8.96 |  |
| Cc1cc(NC2CCCCC2)nc(-n2nc(C)cc2C)n1 | -7.16 |  |
| CCN1/C(=C/C(C)=O)Sc2ccc(OC)cc21 | -13.3 |  |
| O=C(O)c1cc([N+](=O)[O-])ccc1NCCCc1ccccc1 | -8.12 |  |
| N[C@H](CCCP(=O)(O)O)C(=O)O | -8.48 |  |
| CN[C@H](CC(C)C)C(=O)N[C@H]1C(=O)N[C@@H](CC(N)=O)C(=O)N[C@H]2C(=O)N[C@H]3C(=O)N[C@H](C(=O)N[C@H](C(=O)O)c4cc(O)cc(O)c4-c4cc3ccc4O)[C@H](O)c3ccc(c(Cl)c3)Oc3cc2cc(c3O[C@@H]2O[C@H](CO)[C@@H](O)[C@H](O)[C@H]2O[C@H]2C[C@](C)(N)[C@H](O)[C@H](C)O2)Oc2ccc(cc2Cl)[C@H]1O | -1.15 |  |
| COc1ccc(/C=C2\COc3ccc(C)cc3C2=O)cc1O |  | 14.1 µM (active) |
| O=C(O)CCCC[C@@H]1CCSS1 | -15.6 |  |
| N=c1ccn2c(n1)O[C@H]1[C@H](O)[C@@H](CO)O[C@H]12 | 0.907 |  |
| COCCOc1cc2ncnc(Cl)c2cc1OCCOC | 2.79 |  |
| CN(CCCOc1ccc(Cc2ccccc2)cc1)CCC(=O)O | -6.31 |  |
| NO | -0.513 |  |
| OCC1O[C@H](O)C(Cl)C(O)C1O (some centres not stated) | -2.5 |  |
